Results filed as inconclusive are left out. The source made the active and inactive calls. Unless noted, calls come from the whole dose curve; as a rule, active = well fitted curve in the direction sought with a large enough effect in the repeat runs; inconclusive = weak or mixed curves; inactive = no such curve, though single readings can be large; an effect the other way counts as inactive or inconclusive.
Tests used:
[1] = qHTS assay to identify small molecule agonists of the hypoxia (HIF-1) signaling pathway - cell viability counter screen (AID 1224844; calls by dose curve; note: nearly all actives have a fitted effect of over 50% in size)
Outline: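 Same wells as the HIF-1 reporter screen; ME-180 cells carrying HRE-bla, 17 hr treatment at 37C; CellTiter-Glo luminescence read after 30 min at room temperature.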

[2] = qHTS assay to identify small molecule agonists of H2AX (AID 1224845; active = well fitted activation curve with a large enough effect in the signal ratio in the repeat runs, not every such curve was filed as active; the % refers to the signal ratio)
Outline: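 Wild-type CHO-K1 cells, plated overnight, exposed 3hr at 37C to 15 concentrations (0.76% DMSO final). Lysed, then HTRF anti-pH2AX (S139) cryptate and anti-H2AX-d2 antibodies, 24 hr room temperature; 665/620 nm emission read.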

[3] = qHTS assay to identify small molecule agonists of H2AX - cell viability counter screen (AID 1224847; calls by dose curve; note: top concentration of the series differs between compounds; nearly all actives have a fitted effect of over 30% in size)
Outline: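 Cells plated first: CHO-K1, 1000 per well in 10% FBS medium, incubated overnight at 37C. Then 15-point compound titration added (final DMSO 0.76%) for 3 hr. Finally CellTiter-Glo added and luminescence read.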

[4] = qHTS assay to identify small molecule antagonists of the estrogen related receptor (ERR) signaling pathway from Tox21 library (AID 1224848); note: nearly all actives have a fitted effect of over 50% in size
Outline: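 Compounds dissolved in DMSO are pin-transferred onto ERR reporter cells (2,000 per well) that have settled for 6 h at 37 C. Plates then incubate 18 h at 37 C before ONE-Glo luciferase reagent and a luminescence read 30 min later.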

[5] = qHTS assay to identify small molecule agonists of the estrogen related receptor (ERR) signaling pathway from Tox21 library (AID 1224849; calls by dose curve; note: nearly all actives have a fitted effect of over 15% in size); conditions: ERR reporter cell line, ONE-Glo luciferase, 18 h; at 92.4 µM (top of the series) unless noted
Outline: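 Reporter cells (ERR, NTP source) treated with Tox21 10K compounds 18 h, 37 C. Readout: ONE-Glo luminescence, 30 min RT.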

[6] = qHTS RealTime-Glo MT Cell Viability Assay in HepG2 cells - 24 hour (AID 1224867); note: nearly all actives have a fitted effect of over 50% in size
Outline: (§1)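 qHTS, HepG2, 600 cells/well, RealTime-Glo (NanoLuc + prosubstrate) added with cells; 5 h preincubation; DMSO compound addition; 37 C; luminescence at 0/8/16/24/32/40 h.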

[7] = qHTS RealTime-Glo MT Cell Viability Assay in HEK293 cells - 32 hour (AID 1224868); note: top concentration of the series differs between compounds; nearly all actives have a fitted effect of over 50% in size
Outline: (§2)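 Assay medium contained NanoLuc luciferase plus cell-permeant prosubstrate, added with HEK293 cells at 600 cells/well. After 5 h at 37 C/5% CO2 compounds were added; plates stayed at 37 C for 40 h with serial luminescence reads.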

[8] = A CellTox Green Cytotoxicity Assay to monitor cytotoxicity in HEK293 cells - 0 hour (AID 1224869); note: nearly all actives have a fitted effect of over 50% in size
Outline: (§3)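 Homogeneous no-lysis format: HEK293 cell suspension mixed with CellTox Green reagent, seeded, incubated 5 h at 37 C/5% CO2, then dosed by pintool with compound in DMSO.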

[9] = qHTS RealTime-Glo MT Cell Viability Assay in HepG2 cells - 40 hour (AID 1224870); note: nearly all actives have a fitted effect of over 50% in size
Outline: (§4)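 HepG2 cells (600/well) mixed with RealTime-Glo MT reagent, settled 5 h at 37 C/5% CO2 before compound addition. Nonlytic NanoLuc luminescence from viable-cell prosubstrate reduction read repeatedly during 40 h treatment at 37 C.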

[10] = A CellTox Green Cytotoxicity Assay to monitor cytotoxicity in HEK293 cells - 40 hour (AID 1224871); note: nearly all actives have a fitted effect of over 45% in size
Outline: as §3

[11] = qHTS RealTime-Glo MT Cell Viability Assay in HEK293 cells - 16 hour (AID 1224872)
Outline: as §2

[12] = qHTS RealTime-Glo MT Cell Viability Assay in HepG2 cells - 8 hour (AID 1224873); note: nearly all actives have a fitted effect of over 55% in size
Outline: as §4

[13] = qHTS RealTime-Glo MT Cell Viability Assay in HEK293 cells - 40 hour (AID 1224874); conditions: RealTime-Glo luminescence; max response: stronger effect = lower value; note: nearly all actives have a fitted effect of over 50% in size
Outline: (§5)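 Measured as luminescence from the same continuously cultured HEK293 wells at successive time points (0, 8, 16, 24, 32, 40 h) after compound addition. Reagent present from seeding; dosing at 5 h; incubation 37 C.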

[14] = A CellTox Green Cytotoxicity Assay to monitor cytotoxicity in HepG2 cells - 16 hour (AID 1224876); note: nearly all actives have a fitted effect of over 45% in size
Outline: (§6)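 Fluorescent DNA-binding dye, 600 HepG2 cells/well, 5 h preincubation then compound in DMSO; same plates read at 0–40 h, 37 C.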

[15] = qHTS RealTime-Glo MT Cell Viability Assay in HepG2 cells - 32 hour (AID 1224877); note: nearly all actives have a fitted effect of over 55% in size
Outline: as §1

[16] = A CellTox Green Cytotoxicity Assay to monitor cytotoxicity in HepG2 cells - 24 hour (AID 1224878); note: nearly all actives have a fitted effect of over 45% in size
Outline: as §6

[17] = A CellTox Green Cytotoxicity Assay to monitor cytotoxicity in HepG2 cells - 40 hour (AID 1224879); note: nearly all actives have a fitted effect of over 40% in size
Outline: as §6

[18] = qHTS assay to identify small molecule agonists of the hypoxia (HIF-1) signaling pathway (AID 1224846; active = well fitted activation curve with a large enough effect in the signal ratio in the repeat runs, not every such curve was filed as active; the % refers to the signal ratio)
Outline: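 In ME-180 cells bearing an HRE-bla construct, 17 h treatment with DMSO-dissolved compounds at 37C was followed by CCF4-AM loading to quantify reporter induction.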

[19] = A CellTox Green Cytotoxicity Assay to monitor cytotoxicity in HEK293 cells - 24 hour (AID 1224875); note: nearly all actives have a fitted effect of over 45% in size
Outline: as §3

[20] = qHTS RealTime-Glo MT Cell Viability Assay in HEK293 cells - 0 hour (AID 1224880)
Outline: as §5
% is set by controls: 0 for no effect and ±100 for the full control effect.

CCCn1cnc2c1c(=O)n(CCCCC(C)=O)c(=O)n2C
inactive: Potency [1] | Potency [2] | Potency [3] | Potency [4] | activity change, positive = activation [5] 0.154% [at 42.5 µM] | Potency [6] | Potency [7] | Potency [8] | Potency [9] | Potency [10] | Potency [11] | Potency [12] | max response [13] -0.107% | Potency [14] | Potency [15] | Potency [16] | Potency [17]

CC(C)O.CC(C)O.CCOC(=O)/C=C(\C)O.CCOC(=O)/C=C(\C)O.[Ti]
inactive: Potency [1] | Potency [2] | Potency [18] | Potency [6] | Potency [7] | Potency [8] | Potency [9] | Potency [11] | Potency [12] | max response [13] -0.8% | Potency [19] | Potency [14] | Potency [15] | Potency [16] | Potency [17] | Potency [20]

CNC(=O)CN(CCN(CCN(CC(=O)[O-])CC(=O)NC)CC(=O)[O-])CC(=O)[O-].O.[Gd+3]
inactive: Potency [1] | Potency [2] | Potency [18] | Potency [6] | Potency [7] | Potency [8] | Potency [9] | Potency [11] | Potency [12] | max response [13] 2.96% | Potency [19] | Potency [14] | Potency [15] | Potency [16] | Potency [17] | Potency [20]

S=C([S-])NCCNC(=S)[S-].[Mn+2]
inactive: Potency [1] | Potency [2] | Potency [18] | Potency [6] | Potency [8] | Potency [9] | Potency [12] | Potency [19] | Potency [14] | Potency [15] | Potency [16] | Potency [17]

OCCNCc1ccccc1
inactive: Potency [1] | Potency [2] | Potency [18] | Potency [6] | Potency [7] | Potency [8] | Potency [9] | Potency [10] | Potency [11] | Potency [12] | max response [13] -10.3% | Potency [19] | Potency [15] | Potency [16] | Potency [17] | Potency [20]

CCOC(=O)C(O)c1ccccc1 (centres undefined)
inactive: Potency [1] | Potency [2] | Potency [3] | Potency [4] | activity change, positive = activation [5] 3.78% [at 42.5 µM] | Potency [6] | Potency [7] | Potency [8] | Potency [9] | Potency [10] | Potency [11] | Potency [12] | max response [13] 4.49% | Potency [19] | Potency [14] | Potency [15] | Potency [16] | Potency [17] | Potency [20]

Nc1cccc([N+](=O)[O-])c1
inactive: Potency [1] | Potency [2] | Potency [3] | Potency [4] | activity change, positive = activation [5] -5.85% | Potency [6] | Potency [7] | Potency [8] | Potency [9] | Potency [10] | Potency [11] | Potency [12] | max response [13] 1.66% | Potency [14] | Potency [15] | Potency [16] | Potency [17] | Potency [20]
